Drawing on PubChem BioAssay (NCI), this text covers growth for 40 compounds.

Several values for one entry are separate records, joined by “and”; a condition that tells them apart may be missing. Equal values may be shown once. The panel holds about 83,000 compounds, 20% with a hit somewhere; the sample as a whole holds those more often.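 Cells were grown in 96-well plates and exposed to the test compound at a single concentration for 48 hours; results are reported as percent growth, with values below 10 considered active.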 Activity calls are given as the source filed them.

This assay relates to HL-60(TB) leukemia. Briefly: NCI-60 one-dose screen, 48 h (100 = growth as untreated, 0 = no growth, -100 = all killed). Particulars: 10 µM unless noted.
With `CCCCCCCCCCCCN1CCCC(C)C1` (stereo not given), the growth is 55.6% (inactive).

In the case of `CC1(C)OC(=O)C(=Cc2ccc(C#N)cc2)C(=O)O1`, the growth is 93.3% (inactive) and 88.8% (inactive). Consider `OB(O)c1ccccc1`, for which the growth was 98.1% (inactive). In the case of `[B-][N+](CC)(CC)c1ccccc1` it was 45.6% (inactive); in that of `CCOC(=O)/C=C1\S/C(=N\Nc2cc(=O)[nH]c3ccc(Cl)cc23)N(c2ccccc2)C1=O`, 0.175% (active); in that of `COc1cc(CNC(=O)/C=C/C=C/c2ccc3c(c2)OCO3)ccc1OCc1cn(-c2ccc(C)c(C)c2)nn1`, 84.4% (inactive). As to `NS(=O)(=O)c1ccc(N2Cc3cc(Cl)ccc3OC3=C2C(=O)N(CC2CCCCC2)C3=O)cc1`, the growth was -35.9% (active). In the case of `Cc1cc(CC(=O)O)n(C)c1C(=O)c1ccc(Cl)cc1` it was 105% (inactive); in that of `O=C(Nc1cccc(Cl)c1)Nc1cc(C(F)(F)F)ccc1Cl`, -6.22% (active). Turning to `c1ccc(-c2ccc3ccccc3c2)cc1`, the growth was 109% (inactive). In the case of `O=C1c2ccc3c4c5ccc(c24)C(=O)N1CCCOCCCCOCCCNCc1ccc(cc1)CNCCCOCCCCOCCCN(C3=O)C5=O`, the growth was -61.1% (active).

For the compound `N=C(N)c1ccc(-c2ccc(-c3cc(Cl)cc(Cl)c3)o2)o1`, the growth is -64% (active). In the case of `Clc1cc2c(c(CSc3nc4ccccc4n4cccc34)c1)OCOC2` it was 84.9% (inactive); in that of `COc1ccc(SC2c3cc(OC)c(OC)cc3Oc3nc(N)c(C#N)c(N)c32)cc1` (stereo not given), -51.5% (active). To `CCCCC[C@@H]1Cc2cc(O)c(C(=O)O)c3c2[C@H](C[C@]2(OC[C@@H](CC(=O)[C@@](C)(CC)C(=O)OC)[C@@H]2C)O3)O1` belongs 116% (inactive). With `C=CCCCOC1[C@H](OCc2ccccc2)C(OCc2ccccc2)C(OC)O[C@@H]1CNC(=O)c1cccc(I)c1` (stereo not given in full), the growth was 55.1% (inactive). With `Cc1cc(OCc2ccc(C(F)(F)F)cc2)c2c(c1)C(=O)C=C(NCCN1CCCC1)C2=O`, the growth was 96.6% (inactive). To `O=C(Cn1c(=O)sc2nc3ccccc3nc21)Nc1ncc(Cc2cccc(Cl)c2Cl)s1` belongs 98.3% (inactive).

For the compound `COC(=O)c1ccccc1C(=O)c1c(C)cc(C)cc1C`, the growth is 84.6% (inactive). To `COc1cccc2c1nc1cccc(OC)c1[n+]2[O-]` belongs 0.0729% (active). Take `O=C(Nc1ccc(Br)cc1)Nc1ccccc1Cl`: the growth is 70.7% (inactive).

With `Cc1nc2ccc(-n3ncc(C(=O)c4cc5ccccc5[nH]4)c3N)cc2[nH]1`, the growth was 36.5% (inactive). To `CC(=O)OCC1OC(OC(C)=O)C(OC(C)=O)C(OC(C)=O)C1OC(C)=O` (stereo not given) belongs 120% (inactive) and 101% (inactive); to `O=c1c2ccccc2nc2n1Cc1nc3ccccc3c(=O)n1C2`, 100% (inactive) and -60.2% (active).

Regarding `CS(=O)(=O)Nc1ccc([N+](=O)[O-])cc1Oc1ccccc1`, the growth was 92.9% (inactive). To `COc1ccc(-c2c(-c3nc4ccc(N5CCOCC5)cc4[nH]3)[nH]c(C)c2C(C)=O)cc1` belongs 4.22% (active). For `COc1ccc2c(c1)C1=NN(C(=O)CO)[C@H](c3ccc(OC(F)(F)F)cc3)[C@@H]1CC2`, the growth was 104% (inactive).

`CCn1c2ccccc2c2cc(NC(=O)Nc3ccc([N+](=O)[O-])cc3C)ccc21`: the growth was 18.7% (inactive). To `O=C(Cn1c(-c2ccc([N+](=O)[O-])cc2)nc2ccccc21)NNC(=O)c1cccnc1` belongs 65.9% (inactive); to `Cn1ncc2c(Nc3ccc(Br)cc3)nc(Nc3ccc(Br)cc3)nc21`, 69.2% (inactive); to `O=C(/C(=C/c1ccc([N+](=O)[O-])cc1)SCc1ccc(F)cc1)c1ccc(Cl)cc1`, 64.2% (inactive).

Consider `CCc1nc2c(=O)[nH]cnc2o1`, for which the growth is 106% (inactive). Take `CCCCCCCCCCCCc1ccc([N+](CC)(CC)CC)cc1`: the growth is -10.9% (active). With `O=C(NC(Cc1cn(Cc2ccccc2)cn1)C(=O)O)OCC1c2ccccc2-c2ccccc21` (stereo not given), the growth was 87.4% (inactive). As to `O=S(=O)(Nc1ccccc1)c1ccc(C2CC3(Cl)C(Cl)=C(Cl)C2(Cl)C3(Cl)Cl)cc1` (stereo not given), the growth is 13% (inactive). For `COc1cccc(Nc2nc(NCCO)c3ccccc3n2)c1`, the growth was 61.4% (inactive). In the case of `CCC1(C(N)=O)CC2C=CC1CC2` (stereo not given), the growth is 110% (inactive). In the case of `COc1ccc(C(=O)c2cc(C)c(OC)c(C)c2)c(OC)c1N(C(=O)C(Cl)Cl)C(=O)C(Cl)Cl` it was -32% (active). On to `CCCCCCCC12Cc3ccccc3C1=Nc1c(c3ccccc3n1C)C2=O` (stereo not given), for which the growth was 91.4% (inactive).

For the compound `CCc1c(CC(=O)O)c2cc(C)ccc2n1Cc1ccc(Cl)cc1`, the growth was 89.3% (inactive) and 161% (inactive).
